# Laboratory results taken from the supplement of paper PMC8728848.
# Many of the other results were omitted from the sample, so the strongest signals are more common in it than they were.
# Key:
# Assay in all cases: glycan array binding signal (z-score within array); higher = stronger binding
# Conditions in all cases: glycan notation: IUPAC condensed, linker removed
# [1] = molecular target: Fuc(a1-2)Gal(b1-4)[Fuc(a1-3)]GlcNAc(b1-3)Gal(b1-4)[Fuc(a1-3)]GlcNAc
# Method in brief: (§1)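 Columns mapping to the same glycan were averaged after glycan names were converted to IUPAC-condensed notation. The data come from 3228 arrays in the Consortium for Functional Glycomics database, limited to those with an available protein sequence. Binding is reported as a within-array Z-score averaged across arrays of one protein sequence and across linkers.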
# [2] = molecular target: Fuc(a1-2)[Gal(a1-3)]Gal(b1-4)Glc
# Method in brief: as §1
# Fuc(a1-4)GlcNAc = molecular target: Fuc(a1-4)GlcNAc
# Method in brief: as §1
# [3] = molecular target: Gal(a1-3)[Gal(a1-4)]Gal(b1-4)GlcNAc
# Method in brief: as §1
# [4] = molecular target: Gal(b1-3)GlcNAc(b1-3)Gal(b1-4)GlcNAc
# Method in brief: as §1
# Gal(b1-4)Glc = molecular target: Gal(b1-4)Glc
# Method in brief: as §1
# [5] = molecular target: Gal(b1-4)GlcNAc(b1-2)Man(a1-3)[Gal(b1-4)GlcNAc(b1-2)Man(a1-6)]Man(b1-4)GlcNAc(b1-4)GlcNAc
# Method in brief: as §1
# [6] = molecular target: Gal(b1-4)GlcNAc(b1-3)Gal(b1-4)Glc
# Method in brief: as §1
# [7] = molecular target: Gal(b1-4)GlcNAc(b1-3)[GlcNAc(b1-6)]Gal(b1-4)GlcNAc
# Method in brief: as §1
# [8] = molecular target: Gal3S(b1-3)[Fuc(a1-4)]GlcNAc
# Method in brief: as §1
# Gal3S(b1-4)Glc = molecular target: Gal3S(b1-4)Glc
# Method in brief: as §1
# Gal4S6S(b1-4)GlcNAc = molecular target: Gal4S6S(b1-4)GlcNAc
# Method in brief: as §1
# Gal6S(b1-4)Glc = molecular target: Gal6S(b1-4)Glc
# Method in brief: as §1
# Glc(b1-6)Glc = molecular target: Glc(b1-6)Glc
# Method in brief: as §1
# [9] = molecular target: GlcNAc(b1-2)Gal(b1-3)GalNAc
# Method in brief: as §1
# GlcNAc(b1-3)Gal = molecular target: GlcNAc(b1-3)Gal
# Method in brief: as §1
# GlcNAc(b1-3)GalNAc = molecular target: GlcNAc(b1-3)GalNAc
# Method in brief: as §1
# [10] = molecular target: GlcNAc(b1-3)[GlcNAc(b1-4)][GlcNAc(b1-6)]GlcNAc
# Method in brief: as §1
# [11] = molecular target: GlcNAc(b1-3)[GlcNAc(b1-6)]GlcNAc(b1-4)GlcNAc
# Method in brief: as §1
# [12] = molecular target: Man(a1-3)[Man(a1-6)]Man(a1-6)[Man(a1-3)]Man
# Method in brief: as §1
# [13] = molecular target: Neu5Ac(a2-3)Gal(b1-3)GalNAc(b1-3)Gal(a1-4)Gal(b1-4)Glc
# Method in brief: as §1
# [14] = molecular target: Neu5Ac(a2-3)Gal(b1-3)[Fuc(a1-4)]GlcNAc
# Method in brief: as §1
# [15] = molecular target: Neu5Ac(a2-3)Gal(b1-3)[Fuc(a1-4)]GlcNAc(b1-3)Gal(b1-4)[Fuc(a1-3)]GlcNAc
# Method in brief: as §1
# [16] = molecular target: Neu5Ac(a2-3)Gal(b1-4)GlcNAc(b1-2)Man(a1-3)[Neu5Ac(a2-3)Gal(b1-4)GlcNAc(b1-2)Man(a1-6)]Man(b1-4)GlcNAc(b1-4)GlcNAc
# Method in brief: as §1
# [17] = molecular target: Neu5Ac(a2-3)Gal(b1-4)[Fuc(a1-3)]GlcNAc(b1-3)Gal
# Method in brief: as §1
# [18] = molecular target: Neu5Ac(a2-6)Gal(b1-4)GlcNAc(b1-2)Man(a1-6)[GlcNAc(b1-2)Man(a1-3)]Man(b1-4)GlcNAc(b1-4)GlcNAc
# Method in brief: as §1
# [19] = molecular target: Neu5Ac(a2-6)GalNAc(b1-4)GlcNAc
# Method in brief: as §1
# [20] = molecular target: Neu5Ac9Ac(a2-6)Gal(b1-4)GlcNAc
# Method in brief: as §1
# [21] = molecular target: Neu5Gc(a2-3)Gal(b1-3)[Fuc(a1-4)]GlcNAc
# Method in brief: as §1
# Neu5Gc(a2-6)GalNAc = molecular target: Neu5Gc(a2-6)GalNAc
# Method in brief: as §1
binder,measurement,setting,value
"E-Selectin (Homo sapiens), P16581 (protein) MIASQFLSALTLVLLIKESGAWSYNTSTEAMTYDEASAYCQQRYTHLVAIQNKEEIEYLNSILSYSPSYYWIGIRKVNNVWVWVGTQKPLTEEAKNWAPGEPNNRQKDEDCVEIYIKREKDVGMWNDERCSKKKLALCYTAACTNTSCSGHGECVETINNYTCKCDPGFSGLKCEQIVNCTALESPEHGSLVCSHPLGNFSYNSSCSISCDRGYLPSSMETMQCMSSGEWSAPIPACNVVECDAVTNPANGFVECFQNPGSFPWNTTCTFDCEEGFELMGAQSLQCTSSGNWDNEKPTCKAVTCRAVRQPQNGSVRCSHSPAGEFTFKSSCNFTCEEGFMLQGPAQVECTTQGQWTQQIPVCEAFQCTALSNPERGYMNCLPSASGSFRYGSSCEFSCEQGFVLKGSKRLQCGPTGEWDNEKPTCEAVRCDAVHQPPKGLVRCAHSPIGEFTYKSSCAFSCEEGFELHGSTQLECTSQGQWTEEVPSCQVVKCSSLAVPGKINMSCSGEPVFGTVCKFACPEGWTLNGSAARTCGATGHWSGLLPTCEAPTESNIPLVAGLSAAGLSLLTLAPFLLWLRKCLRKAKKFVPASSCQSLESDGSYQKPSYIL",glycan array binding signal (z-score),[1],-0.198
same,glycan array binding signal (z-score),[2],-0.226
same,glycan array binding signal (z-score),Fuc(a1-4)GlcNAc,-0.173
same,glycan array binding signal (z-score),[3],-0.265
same,glycan array binding signal (z-score),[4],-0.181
same,glycan array binding signal (z-score),Gal(b1-4)Glc,-0.251
same,glycan array binding signal (z-score),[5],-0.189
same,glycan array binding signal (z-score),[6],-0.075
same,glycan array binding signal (z-score),[7],-0.027
same,glycan array binding signal (z-score),[8],1.21
same,glycan array binding signal (z-score),Gal3S(b1-4)Glc,-0.07
same,glycan array binding signal (z-score),Gal4S6S(b1-4)GlcNAc,0.276
same,glycan array binding signal (z-score),Gal6S(b1-4)Glc,-0.044
same,glycan array binding signal (z-score),Glc(b1-6)Glc,-0.134
same,glycan array binding signal (z-score),[9],-0.209
same,glycan array binding signal (z-score),GlcNAc(b1-3)Gal,-0.024
same,glycan array binding signal (z-score),GlcNAc(b1-3)GalNAc,-0.266
same,glycan array binding signal (z-score),[10],-0.261
same,glycan array binding signal (z-score),[11],-0.105
same,glycan array binding signal (z-score),[12],-0.209
same,glycan array binding signal (z-score),[13],-0.173
same,glycan array binding signal (z-score),[14],9.04
same,glycan array binding signal (z-score),[15],3.76
same,glycan array binding signal (z-score),[16],-0.122
same,glycan array binding signal (z-score),[17],3.07
same,glycan array binding signal (z-score),[18],-0.282
same,glycan array binding signal (z-score),[19],-0.117
same,glycan array binding signal (z-score),[20],-0.181
same,glycan array binding signal (z-score),[21],12.1
same,glycan array binding signal (z-score),Neu5Gc(a2-6)GalNAc,-0.239
